This is a sample that favours compounds with a hit; in the whole collection about 2.4% have one here.
M1 PAM: human CHRM1 positive allosteric modulation. P11229. CHO-K1 hM1, Fluo-8 calcium fluorescence, ACh EC20; 0% = ACh EC20, 100% = maximal ACh. activation, % at 3 µM. actives 0.088% (n = 360,000). AID 588819; in the data active = activation above about 19%, passing the limit was not always enough
Target sequence (P11229 whole entry, looked up): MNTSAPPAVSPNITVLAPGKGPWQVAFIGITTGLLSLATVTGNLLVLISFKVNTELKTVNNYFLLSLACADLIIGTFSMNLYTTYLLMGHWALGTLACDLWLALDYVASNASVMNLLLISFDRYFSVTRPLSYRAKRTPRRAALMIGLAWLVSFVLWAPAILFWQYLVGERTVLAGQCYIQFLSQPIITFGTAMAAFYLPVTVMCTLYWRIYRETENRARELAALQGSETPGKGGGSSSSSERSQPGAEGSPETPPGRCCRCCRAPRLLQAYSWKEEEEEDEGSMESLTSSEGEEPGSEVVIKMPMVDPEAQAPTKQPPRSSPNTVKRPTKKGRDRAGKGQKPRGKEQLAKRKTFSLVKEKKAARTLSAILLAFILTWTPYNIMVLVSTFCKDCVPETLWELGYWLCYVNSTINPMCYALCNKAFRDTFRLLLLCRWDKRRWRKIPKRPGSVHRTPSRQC
CHO-K1 Ca antag: counter-screen for M1 antagonists: effect in parental CHO-K1 cells | AID 602250 | inhibition, % at 3 µM | ATP-induced calcium, Fluo-8 fluorescence | actives 0.6% (n = 360,000);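 active = inhibition above a per-plate cutoff, the plate's mean sample inhibition plus 3 SD, cut at about 24% in these data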;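 note: 0% = DMSO plus EC80 ATP and 100% = DMSO alone without ATP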
M1 PAM parental: M1 PAM counterscreen hit in parental CHO-K1 cells; ATP EC20, Fluo-8 calcium fluorescence; 0% at ATP EC20, 100% at ATP max; activation, % at 3 µM; actives 0.02% (n = 360,000); AID 602247;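 active = activation above the run cutoff, the mean activation of all test compounds plus 3 SD, cut at about 40% in these data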;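 note: peak over basal fluorescence ratio in a 140 s read after ATP addition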
CHRM1 agonist: activates human CHRM1 receptor. P11229. CHO-K1 hM1, Fluo-8 calcium fluorescence, agonist mode; 0% DMSO, 100% acetylcholine EC100. activation, % at 3 µM. actives 0.33% (n = 360,000);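 active = activation above the run's mean compound activation plus 3 SD, cut at about 16% in these data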;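 note: peak over basal fluorescence ratio within a 140 s kinetic read after compound addition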
M1 ag parental: nonselective activator or artifact in parental CHO-K1 cells; Fluo-8 calcium fluorescence; scaled to maximal ATP response, vehicle zero; activation, % at 3 µM; actives 0.48% (n = 360,000); AID 602248; in the data active = activation above about 15%;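 note: untransfected CHO-K1 host cells lacking M1 receptor as counterscreen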
CHRM1 antagonist: human CHRM1 antagonism | P11229 | CHO-K1 hM1, Fluo-8 calcium fluorescence, ACh EC80 antagonist | inhibition, % at 3 µM | actives 1.3% (n = 360,000) | AID 588852;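 active = percent inhibition above its own plate's cutoff, namely the mean of that plate's compound wells plus 3 SD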;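 note: peak over basal fluorescence ratio during 140 s after agonist addition; 0% = ACh EC80 plus DMSO and 100% = DMSO alone without agonist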
An asterisk follows results filed as active.

CCOC(=O)C1=C(O)CSC1=Nc1ccc(Cl)cc1 was read as M1 PAM 9, CHO-K1 Ca antag 27*, M1 PAM parental -6, CHRM1 agonist -2, M1 ag parental -1 and CHRM1 antagonist 2.
Screening CN(C)CCN(C(=O)c1cccc2ccccc12)c1nc2cc3c(cc2s1)OCO3 returned M1 PAM -19, CHO-K1 Ca antag -10, M1 PAM parental -7, CHRM1 agonist -7, M1 ag parental 1 and CHRM1 antagonist 47*.
For CC1CCCN(C/C=C/c2ccccc2[N+](=O)[O-])C1 (stereo unspecified) the results were M1 PAM -5, CHO-K1 Ca antag -19, M1 PAM parental 8, CHRM1 agonist -15, M1 ag parental 1 and CHRM1 antagonist 6.
`O=C(CN1CCCCC1)Nc1ccccc1NC(=O)CN1CCCCC1` gave M1 PAM 8, CHO-K1 Ca antag 3, M1 PAM parental -7, CHRM1 agonist -5, M1 ag parental 0 and CHRM1 antagonist -8.
`O=C1CCC(C(=O)OCc2nnc(-c3ccc(Br)cc3)o2)=NN1` gave M1 PAM 8, CHO-K1 Ca antag -18, M1 PAM parental 18, CHRM1 agonist -3, M1 ag parental 1 and CHRM1 antagonist -9.
`COc1ccc2c3c(cccc13)C(=O)CC2` gave M1 PAM -21, CHO-K1 Ca antag 19, M1 PAM parental -12, CHRM1 agonist 119*, M1 ag parental 30* and CHRM1 antagonist 31.
For CC(=O)N1CCN(c2ccccc2NC(=O)c2ccc(C#N)cc2F)CC1 the results were M1 PAM 0, CHO-K1 Ca antag -5, M1 PAM parental 5, CHRM1 agonist -3, M1 ag parental 13 and CHRM1 antagonist 12.
Screening Cn1c(=O)c2cc(S(=O)(=O)NC(C(=O)NCc3cccnc3)c3ccccc3)ccc2n(C)c1=O (stereo unspecified) returned M1 PAM 9, CHO-K1 Ca antag -5, M1 PAM parental 5, CHRM1 agonist -5, M1 ag parental 1 and CHRM1 antagonist -7.
For O=C1CCCN1CCCNc1nc(NCc2ccccc2)nc2ccsc12 the results were M1 PAM -33, CHO-K1 Ca antag 84*, M1 PAM parental -16, CHRM1 agonist 92*, M1 ag parental 86* and CHRM1 antagonist 101*.
For CCN(C(=O)COC(=O)c1cccn1C)C1CCS(=O)(=O)C1 (stereo unspecified) the results were M1 PAM 2, CHO-K1 Ca antag -8, M1 PAM parental 20, CHRM1 agonist -7, M1 ag parental 0 and CHRM1 antagonist 5.
CC(C)CN(C(=O)CCC(=O)OCC(=O)N(C)c1ccccc1)c1c(N)n(CC(C)C)c(=O)[nH]c1=O was read as M1 PAM 6, CHO-K1 Ca antag 14, M1 PAM parental -12, CHRM1 agonist -2, M1 ag parental 0 and CHRM1 antagonist -11.
For COc1ccc(CCNC(=O)c2ccc3c(c2)N(Cc2ccccc2)CCS3)cc1OC the results were M1 PAM -14, CHO-K1 Ca antag -4, M1 PAM parental 18, CHRM1 agonist 1, M1 ag parental 8 and CHRM1 antagonist 39*.
Screening O=[N+]([O-])c1ccccc1CN1CCN(S(=O)(=O)Cc2ccccc2)CC1 returned M1 PAM 12, CHO-K1 Ca antag -14, M1 PAM parental 10, CHRM1 agonist -1, M1 ag parental 1 and CHRM1 antagonist -11.
Screening O=C(NCc1cccnc1)c1cc([N+](=O)[O-])ccc1N1CCOCC1 returned M1 PAM 0, CHO-K1 Ca antag -24, M1 PAM parental 23, CHRM1 agonist 20*, M1 ag parental 1 and CHRM1 antagonist -1.
COc1ccc(N(Cc2ccccc2)C(=O)CSc2nnc(Cn3nnc4ccccc43)o2)cc1 was read as M1 PAM 14, CHO-K1 Ca antag 18, M1 PAM parental 0, CHRM1 agonist 6, M1 ag parental 0 and CHRM1 antagonist -24.
For N#CC1CC(c2ccccc2)=NN1c1ccccc1[N+](=O)[O-] (stereo unspecified) the results were M1 PAM -5, CHO-K1 Ca antag 24*, M1 PAM parental -13, CHRM1 agonist -6, M1 ag parental 0 and CHRM1 antagonist 5.
Screening C=CCNC(=O)C(=O)c1c(-c2ccccc2)[nH]c2ccccc12 returned M1 PAM 0, CHO-K1 Ca antag 2, M1 PAM parental 3, CHRM1 agonist -1, M1 ag parental 2 and CHRM1 antagonist -7.
Cc1cc(NC(=O)CS(=O)(=O)c2cn(Cc3cccc(F)c3)c3ccccc23)no1 was read as M1 PAM 20, CHO-K1 Ca antag -2, M1 PAM parental 7, CHRM1 agonist 17*, M1 ag parental 2 and CHRM1 antagonist -9.
COc1ccc(C(=O)NCCc2nnc(SCC(=O)Nc3ccccc3)n2C)cc1 was read as M1 PAM 8, CHO-K1 Ca antag 25*, M1 PAM parental -8, CHRM1 agonist 10, M1 ag parental 0 and CHRM1 antagonist -31.
Screening CCC1(CC)NC(=O)N(CC(=O)N2CCc3ccccc32)C1=O returned M1 PAM 10, CHO-K1 Ca antag -11, M1 PAM parental 13, CHRM1 agonist -5, M1 ag parental 0 and CHRM1 antagonist -23.
`CC(C)c1nnc(SCC(=O)NCc2ccco2)n1C` gave M1 PAM 9, CHO-K1 Ca antag 30*, M1 PAM parental -9, CHRM1 agonist 1, M1 ag parental 0 and CHRM1 antagonist -3.
Screening O=C(C[N+]1(CC#Cc2ccccc2)CCOCC1)c1ccccc1 returned M1 PAM -4, CHO-K1 Ca antag -17, M1 PAM parental 23, CHRM1 agonist -16, M1 ag parental 1 and CHRM1 antagonist -4.
For CCOc1cc(N(CC)CC)ccc1/C=C(/C#N)c1nc2ccccc2[nH]1 the results were M1 PAM -19, CHO-K1 Ca antag 21, M1 PAM parental -8, CHRM1 agonist 36*, M1 ag parental 19* and CHRM1 antagonist 52*.
`O=[N+]([O-])c1ccccc1NC1CCN(Cc2ccccc2)CC1` gave M1 PAM -25, CHO-K1 Ca antag 8, M1 PAM parental -19, CHRM1 agonist -9, M1 ag parental 0 and CHRM1 antagonist 47*.
Screening COc1ccc(CNS(=O)(=O)c2ccc3c(c2)N(C(C)=O)CC(C)S3)cc1 (stereo unspecified) returned M1 PAM 1, CHO-K1 Ca antag 8, M1 PAM parental -15, CHRM1 agonist 4, M1 ag parental 17* and CHRM1 antagonist 0.
`CCC(=O)c1ccc2c(c1)N(CCCN(C)C)c1ccccc1S2` gave M1 PAM -25, CHO-K1 Ca antag -1, M1 PAM parental 6, CHRM1 agonist -5, M1 ag parental 1 and CHRM1 antagonist 94*.
